This note sets out measurements from PubChem BioAssay (EPA / NIEHS).

A short description of test [1]: CCTE_Harrill_HTTr_Viability_MCF7: CCTE's 6-hour Cell Viability Assessment for the High-Throughput Transcriptomics (HTTr) Platform, in MCF-7 cells cultured in DMEM + 10% fetal bovine serum, Harrill Lab (AID 2284010; active = hit-call score of the fitted dose curve at least 0.9, where 1 is the maximum; inactive = score below 0.9). Put shortly: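 Eight-point concentration series, six-hour exposure. Propidium iodide exclusion imaged to assess membrane integrity as a cytotoxicity readout; bidirectional fitting was done with DMSO as negative control and activity baseline.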

Test [2] is described as follows: CCTE_Harrill_HTTr_CellCount_MCF7: CCTE's Cell Proliferation Assessment for the High-Throughput Transcriptomics (HTTr) Platform, Harrill Lab (AID 2284012).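 Note: count of Hoechst-stained nuclei per well by high-content imaging in MCF-7 cells; cells exposed to compound for six hours; intended direction is loss of nuclei count meaning fewer cells.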 An outline of the steps:
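For this full-screen endpoint, MCF-7 cultures received eight compound dilutions for six hours. Well nuclei counts from Hoechst imaging were analyzed relative to DMSO.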

Records with an inconclusive call do not appear. Calls of active or inactive are those of the source. Rule for the calls, unless noted: active = hit-call score of the fitted dose curve at least 0.9, where 1 is the maximum; inconclusive = response in the unintended direction; inactive = score below 0.9.

As for `CC1(C)O[C@@H]2[C@@H](CO[C@@]3(COS(N)(=O)=O)OC(C)(C)O[C@@H]23)O1`, the result in test [1] and in test [2] was inactive.

As to `CC(O)C1CCCCC1` (configuration not stated), the outcome in test [1] and in test [2] was inactive.

In the case of `CCCC1O[C@@H]2C[C@H]3[C@@H]4CCC5=CC(=O)C=C[C@]5(C)[C@H]4[C@@H](O)C[C@]3(C)[C@]2(C(=O)CO)O1` (some centres not stated), the outcome in test [1] and in test [2] was inactive.

Take `CC(C)(C)c1ccc(C(=O)O)cc1`: the outcome in test [1] and in test [2] was inactive.

Turning to `OCC#CCO`, the outcome in test [1] and in test [2] was inactive.

For `CC(C=O)Cc1ccc(C(C)(C)C)cc1` (configuration not stated), the result in test [1] and in test [2] was inactive.
